Source: PubChem
JMJD2A Tudor inh = inhibitors of human JMJD2A Tudor domain | O75164 | AlphaScreen JMJD2A-Tudor / H3K4me3 peptide binding | Potency, µM (highest dose often 114 µM), for inactives: at the top dose activity change, negative = inhibition, hits mostly inhibitors | hit rate 4.4% among 390,000 | AID 504339; also: % is scaled to controls: 0 for no effect and ±100 for the full control effect; nearly all actives have a fitted effect of over 50% in size
HP1b binding inh = HP1-beta chromodomain-methylated histone interaction inhibition | hit rate 0.56% among 390,000 | AID 540317 | Potency, µM (top dose mostly 114 µM), for inactives: at the highest dose activity change, negative = inhibition, hits mostly inhibitors | AlphaScreen HP1-beta / biotin-H3K9me3 peptide binding | P83916; also: nearly all actives have a fitted effect of over 70% in size
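AlphaScreen: HP1-beta (50 nM) preformed 30 min with biotin-H3(1-18)K9me3 peptide (50 nM) in PBS pH 7.4, 0.01% Tween-20. Compound added for 30 min at RT, then streptavidin donor/nickel chelate acceptor beads (10 ug/mL) for 30 min.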
BAZ2B block = inhibitors of human BAZ2B bromodomain; Q9UIF8; AlphaScreen BAZ2B-H3K14Ac peptide displacement; Potency, µM (top dose mostly 114 µM), inactives show top-dose activity change, negative = inhibition, most hits filed as inhibitors; hit rate 4.4% among 360,000; AID 504333; also: % is scaled to controls: 0 for no effect and ±100 for the full control effect; nearly all actives have a fitted effect of over 60% in size
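AlphaScreen displacement of biotin-H3(5-23)K14Ac peptide (50 nM final) from BAZ2B (50 nM final) in PBS pH 7.4, 0.01% Tween-20; complex preformed 30 min RT, then compounds (top 110 uM) 30 min RT, beads 20 min dark.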
Sfp inh = Sfp phosphopantetheinyl transferase inhibition. AID 1490. Biochemical Sfp PPTase activity, qHTS. Q9F4F7. hit rate 3.5% among 310,000. Potency, µM, inactives show largest response in the series, negative = inhibition, hits mostly inhibitors;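 also: the enzyme is Sfp with the accession as filed and its product quenches rhodamine fluorescence; 0% = enzyme reaction without inhibitor and -100% = no enzyme wells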
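Sfp 15 nM + cpd, 15 min RT; start w/ rhodamine-CoA 5 uM, BHQ-2-YbbR 12.5 uM (final); 50 mM Hepes pH 7.6, 10 mM MgCl2, 0.01% NP-40, 0.01% BSA; read 525/598 nm at 0 and 30 min.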
G9a block = inhibitors of human histone lysine methyltransferase G9a; Q96KQ7; G9a H3K9 monomethylation, AlphaScreen, 2 h; Potency, µM (doses to about 102 µM), without a hit: top-dose activity, negative = inhibition, usual class: inhibitors; hit rate 8.8% among 350,000; also: % is scaled to controls: 0 for no effect and ±100 for the full control effect; nearly all actives have a fitted effect of over 75% in size
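Chemiluminescent proximity detection of H3K9 monomethylation, read after 10 min bead incubation in the dark. Reaction: 20 nM G9a, 500 nM biotin-H3K9 peptide, 20 uM SAM cofactor, 2 h, room temperature, following 15 min enzyme-compound preincubation.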
Starred values were filed as active, the others as inactive; ? = inconclusive; / = no result shown; ! = not active in a repeat; [ ] = another dose, or the depositor's remark. An excerpt weighted towards active compounds, which were near 12% of everything screened. Calls follow the shape of the dose curve; as a rule, active = well fitted curve in the direction sought with a large enough effect; inconclusive = small, poorly fitted or top-dose-only effect, or another doubt; inactive = no such curve, though single readings can be large; an effect the other way counts as inactive or inconclusive. Potency is read from the fitted curve at half-maximal effect.

SMILES	JMJD2A Tudor inh	HP1b binding inh	BAZ2B block	Sfp inh	G9a block
O=C(COC(=O)c1cc(-c2ccccc2Cl)nc2ccccc12)Nc1ncc(C(F)(F)F)cc1Cl	?	?	?	39.8µM*	-20.0%[59 µM]
O=C(c1cc2ccccc2cc1O)N1CCN(c2ccccn2)CC1	-24.8%	-23.2%	-4.6%	6.2%	?
O=C(COc1ccccc1Cl)Nc1ccc(N2CCCC2)cc1	?	1.9%	-38.6%	3.5%	7.94µM*
COc1cc(C2c3cc4c(cc3OC(N3CCCCC3)C2C)OCO4)cc(OC)c1O (stereo not given)	-13.9%	17.8%	/	/	/
COc1ccc(C)cc1NCc1ccc(OC)c(C)c1OC	20µM*	?	22.4µM*	-29.4%	8.91µM*
O=C(NN1C(=O)NC2(CCCCC2)C1=O)c1ccc(-c2ccccc2Cl)o1	-8.2%	26.0%	-23.7%	/	0.3%[2.33 µM]
COc1cccc(Cn2c(=O)c(-c3ccc(Cl)cc3)nc3cnc(N4CCNCC4)nc32)c1	/	/	/	39.8µM*	4.0%[0.501 µM]
CC(=O)c1ccc(N2Cc3ccccc3C3(CCOCC3)C2=N)cc1	-5.1%	37.2%	-24.9%	12.5%	56.2µM*
COc1ccc(CCNS(=O)(=O)c2ccc3c(c2)CCN3C(=O)C2CC2)cc1OC	0.9%	25.7%	-6.1%	9.1%	6.2%[0.501 µM]
CN(CCOC(=O)c1ccco1)Cc1ccccc1	-14.6%	28.1%	-6.4%	8.7%	-1.3%
COc1ccc(C(=O)COC(=O)c2cccnc2Cl)c(OC)c1	-29.2%	6.0%	50.1µM*	7.5%	-29.0%
CC1(C)CC(CC(=O)O)CC(C)(C)N1	-11.9%	10.8%	-15.8%	3.3%	-35.8%
Cn1cccc1Cc1nnc(SCC(=O)N2CCOCC2)n1CCc1ccccc1	-26.8%	37.0%	-31.2%	-4.5%	44.7µM*
CCCCN(C)S(=O)(=O)c1ccc(C(=O)Nc2nnc(C3=COCCO3)o2)cc1	?	22.1%	/	13.9%	?
CCOc1cc(C2CC(=O)NC3=C2C(=O)C(C(=O)OC)C(C)C3)cc(Cl)c1O (stereo not given)	-27.9%	5.5%	?	5.0%	50.1µM*
Cn1c(-c2ccncc2)nc2ccccc21	-13.6%	18.5%	9.5%	24.1%	0.8%[0.501 µM]
O=c1[nH]c(-[n+]2ccccc2)c(/C=N/N=C(\[O-])c2ccccc2)s1	-7.7%	-3.2%	-6.9%	-12.8%	/
O=C(/C=C/NCC(=O)c1ccccc1)c1ccc(Br)cc1	-31.7%	22.2%	-35.0%	-29.3%	6.31µM*
Cc1cccc2sc(N(CCN(C)C)C(=O)/C=C/c3cccs3)nc12	?	24.4%	-35.3%	31.6µM*	?
CN1CCc2cc(O)c(O)cc2C(c2ccccc2)C1 (stereo not given)	-24.5%	-4.8%	-21.6%	/	10.6µM*
CSC(=Nc1ccc(Cl)cc1)N[n+]1ccccc1	-11.5%	-2.6%	-28.9%	-4.4%	2µM*
O=C(CSc1nnc(-c2cccnc2)o1)Nc1ccccn1	-2.6%	44.6%	7.8%	8.5%	-5.0%[12.7 µM]
CCOC(=O)c1ccc(N2C(=O)C3CC=CCC3C2=O)cc1 (stereo not given)	-7.6%	19.3%	-2.0%	3.9%	-1.3%[59 µM]
COc1ccc(Nc2cc(C)c3c(O)cccc3n2)cc1	-27.9%[11.4 µM]	-12.7%	44.7µM*	?	/
CCc1ccccc1NC(=O)CSc1ncc2c(n1)-c1cc(Cl)ccc1N(Cc1ccccc1)S2(=O)=O	-12.3%	15.1%	-1.3%	/	6.2%[59 µM]
SMILES	JMJD2A Tudor inh	HP1b binding inh	BAZ2B block	Sfp inh	G9a block
CCOC(=O)c1c(CN2CCN(C)CC2)n(-c2ccccc2)c2cc(Br)c(O)cc12	-29.0%	6.9%	-33.4%	-23.2%	1.3%[12.7 µM]
N#Cc1ccc(C(=O)NC(=S)N2CCOCC2)cc1	-5.5%	46.9%	/	/	/
Cc1cc2c(N)cccc2nn1	-25.0%	4.7%	79.4µM*	2µM*	2.82µM*
C/C(CCN1CCCCc2nc(C)c(C)cc21)=N\O[C@H](C)c1cn([C@H](CO)Cc2ccccc2)nn1	/	/	-12.7%	-8.6%	56.2µM*
Clc1ccc(-c2nnc3sc(Cc4cccs4)nn23)c(Cl)c1	-21.6%	37.1%	-32.4%	1.2%	39.8µM*
Cc1cc(C)c2c(=O)n(CC(=O)Nc3cccc(F)c3)sc2n1	1.12µM*	?	50.1µM*	3.16µM*	0.316µM*
CCCC(CCC)C(=O)Oc1cc(C)[nH]c(=O)c1[N+](=O)[O-]	-9.8%	37.0%	-1.4%	18.4%	-32.3%
CC1CC(C)CN(CCCNC(=O)CCC(=O)N2CCOc3ccccc32)C1 (stereo not given)	4.9%	29.8%	1.8%	16.8%	11.6%
O=C(c1cc(-c2ccccc2Cl)on1)N1CCN(C(=O)c2ccco2)CC1	-28.5%	18.6%	-3.9%	11.8%	-0.2%
CC(=O)CSc1nnc(CN2C(=O)CSc3ccc(C(F)(F)F)cc32)n1C	-12.8%	36.7%	-1.5%	-4.5%	44.7µM*
COC(=O)c1[nH]c(C)c(/C(O)=C2\C(=O)C(=O)N(CCN3CCOCC3)C2c2ccccc2OC)c1C (stereo not given)	50.1µM*	17.7%	-3.3%	-1.4%	50.1µM*
C/C(=N\Nc1ccc(Cl)c(C(=O)O)c1)c1ccc2c(c1)OCO2	-14.0%	37.5%	?	-15.4%	4.47µM*
Cc1cccc(N2CCN(S(=O)(=O)c3cc(Cl)ccc3Cl)CC2)c1C	4.5%	32.5%	-2.5%	/	2.8%[59 µM]
O=C(CSc1nc2c(sc3ccccc32)c(=O)n1CCCN1CCCC1)NCC1CCCO1 (stereo not given)	3.2%	26.5%	-0.8%	-19.2%	56.2µM*
Cc1ccc(C(=O)NC(=S)NCC2CCCO2)cc1Br (stereo not given)	-19.4%	5.9%	?	-1.4%	44.7µM*
COc1ccc(-c2nc(CS(=O)CC(=O)NCCc3ccc(OC)c(OC)c3)c(C)o2)cc1 (stereo not given)	-16.8%	50.1%	-9.9%	4.4%	19.0%
COc1ccc2sc(-c3ccc(N(C)C)cc3)c(C#CCCO)c2c1	-57.3%	-9.7%	?	/	-0.8%[0.501 µM]
CC(=O)OC1OCCOC1NC(=S)NCc1ccco1 (stereo not given)	?	-2.5%	-1.7%	22.4µM*	/
O=S(=O)(Nc1ccc(Cl)cc1)c1ccc(N2CCOCC2)c(NC(=S)NC2CC2)c1	-23.8%	-22.0%	?	-85.7%	7.94µM*
COc1ccc(/C=N/N2CCN(c3ccccc3OC)CC2)cc1OC	?	-10.9%	?	19.3%	44.7µM*
CC(C)C[C@H](NC(=O)c1nc[nH]c1C(=O)NC1CCNCC1)C(=O)OC(C)(C)C	?	20.9%	79.4µM*	/	?
NC(=O)c1c(NC(=O)c2ccccc2Cl)sc2c1CCC2	-1.3%	15.3%	-14.8%	-9.1%	/
O=C(c1cc(-c2ccco2)nn1-c1cccc(Cl)c1)N1CCCCC1	25.1µM*	?	?	8.91µM*	3.16µM*
Cc1cc(N2CCN(C(=O)c3ccco3)CC2)c2ccccc2n1	-13.7%	32.8%	-13.9%	22.2%	?
CC1(C)CC(=O)C2=C(C1)N1C(=C(C#N)C2c2ccc(Cl)cc2)N=C(N)c2ccccc21 (stereo not given)	?	13.1%	50.1µM*	4.6%	?
